Assay [1] can be described thus: NCI Yeast Anticancer Drug Screen. Data for the rad50 strain (AID 155).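 Note: 0% = growth of vehicle-only cultures of the same strain.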 As to conditions: S. cerevisiae rad50 strain growth inhibition, hits give high values. In outline: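 Yeast carrying a defined DNA repair defect were exposed to test compounds, and growth was compared with vehicle-treated controls to give percent inhibition.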
A short description of assay [2]: NCI Yeast Anticancer Drug Screen. Data for the mec2-1 strain (AID 157). As to conditions: S. cerevisiae mec2-1 strain, hits give high values. In outline: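 Mutant yeast (mec2-1) grown with compound; growth inhibition relative to vehicle control reported.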
Assay [3] is described as follows: NCI Yeast Anticancer Drug Screen. Data for the sgs1 mgt1 strain (AID 161).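 Note: 0% = growth of cultures given vehicle only.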 Conditions: S. cerevisiae sgs1 mgt1 strain, hits give high values. In outline:
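Compounds are added to genetically altered yeast, and growth is compared with cultures given vehicle alone to give percent inhibition.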

Assay [4] in a line: NCI Yeast Anticancer Drug Screen. Data for the cln2 rad14 strain (AID 165).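 Note: 0% = growth equal to vehicle treated cultures.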 As to conditions: S. cerevisiae cln2 rad14 strain, hits give high values. The method, boiled down:
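Readout is yeast growth inhibition versus vehicle-treated controls, using a strain with cln2 and rad14 alterations exposed to compound.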

Assay [5] is described as follows: NCI Yeast Anticancer Drug Screen. Data for the bub3 strain (AID 167). Conditions: S. cerevisiae bub3 mutant strain, hits give high values. The method, boiled down: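 Compounds were applied to a genetically altered yeast strain carrying a cell-cycle control defect. Growth inhibition was scored against vehicle-treated controls.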
Assay [6] can be described thus: NCI Yeast Anticancer Drug Screen. Data for the mlh1 rad18 strain (AID 175). Conditions: S. cerevisiae mlh1 rad18 strain growth inhibition, hits give high values. The method, boiled down:
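Genetically defined yeast (DNA repair-deficient) exposed to compounds; growth inhibition determined relative to vehicle.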

Where [7] appears, read: at 5.0 µM (retest, dose inferred, filed as 0.5).
The mark [8] stands for this setting: at 50.0 µM (retest, dose inferred, filed as 5.0).

This is part of a sample that, as a whole, favours compounds with a hit. Of some 79,000 tested, about 15% had one in any assay. Values without a mark were called inactive. Active and inactive are the calls of the source. Cut-off read from the data, not from the text of the source: active = growth inhibition above about 70%; inactive = the rest.

As for `CC(C)Cc1cc(O)cc2ccccc12`, the growth inhibition in assay [1] (setting [7]) is 4%; in assay [1] (setting [8]) it was 98% (active); in assay [1] (at 50.0 µM) it was 98.9% (active); in assay [2] (setting [7]), 5%; in assay [2] (setting [8]), 99% (active); in assay [2] (at 50.0 µM) it was 99.2% (active). The growth inhibition is 3% in assay [3] (setting [7]); 98% (active) in assay [3] (setting [8]); 98.5% (active) in assay [3] (at 50.0 µM); 2% in assay [4] (setting [7]); 97% (active) in assay [4] (setting [8]); 98.4% (active) in assay [4] (at 50.0 µM). Also, the growth inhibition is 5% in assay [5] (setting [7]); 99% (active) in assay [5] (setting [8]); 98.5% (active) in assay [5] (at 50.0 µM); 0% in assay [6] (setting [7]); 98% (active) in assay [6] (setting [8]); 98.8% (active) in assay [6] (at 50.0 µM).
Turning to `C1=c2ccccc2=C2C(=C(c3ccccc3)C(c3ccccc3)=NN2c2ccccc2)S1`, the growth inhibition was -25% in assay [1] (setting [7]); -9% in assay [1] (setting [8]); -14.2% in assay [1] (at 50.0 µM); 0% in assay [2] (setting [7]); -17% in assay [2] (setting [8]); -18.6% in assay [2] (at 50.0 µM). Further, the growth inhibition in assay [3] (setting [7]) is -13%; in assay [3] (setting [8]) it was -22%; in assay [3] (at 50.0 µM) it was -18.8%; in assay [4] (setting [7]), -22%; in assay [4] (setting [8]), -13%; in assay [4] (at 50.0 µM), 5.9%. The growth inhibition in assay [5] (setting [7]) is -4%; in assay [5] (setting [8]), 2%; in assay [5] (at 50.0 µM) it was -5.35%; in assay [6] (setting [7]), -1%; in assay [6] (setting [8]), -32%; in assay [6] (at 50.0 µM) it was -2.55%.
On to `CCC(CC)COC(=O)c1cccnc1`, for which the growth inhibition is 1% in assay [1] (setting [7]); 99% (active) in assay [1] (setting [8]); 97.7% (active) in assay [1] (at 50.0 µM); -19% in assay [2] (setting [7]); 99% (active) in assay [2] (setting [8]); 99.1% (active) in assay [2] (at 50.0 µM). Also, the growth inhibition in assay [3] (setting [7]) is 0%; in assay [3] (setting [8]), 99% (active); in assay [3] (at 50.0 µM) it was 98.2% (active); in assay [4] (setting [7]), -4%; in assay [4] (setting [8]), 99% (active); in assay [4] (at 50.0 µM), 96.9% (active). In addition, the growth inhibition in assay [5] (setting [7]) is -6%; in assay [5] (setting [8]) it was 98% (active); in assay [5] (at 50.0 µM), 97.8% (active); in assay [6] (setting [7]), 0%; in assay [6] (setting [8]) it was 98% (active); in assay [6] (at 50.0 µM), 97.5% (active).
As to `COc1ccc(/C(O)=C/c2nc3ccc([N+](=O)[O-])cc3[nH]c2=O)cc1`, the growth inhibition in assay [1] (setting [7]) is 12%; in assay [1] (setting [8]), 70% (active); in assay [1] (at 50.0 µM), 78.9% (active); in assay [2] (setting [7]), 1%; in assay [2] (setting [8]), 57%; in assay [2] (at 50.0 µM), 49.5%. Moreover, the growth inhibition in assay [3] (setting [7]) is -2%; in assay [3] (setting [8]) it was 67%; in assay [3] (at 50.0 µM) it was 92.6% (active); in assay [4] (setting [7]), 3%; in assay [4] (setting [8]), 77% (active); in assay [4] (at 50.0 µM) it was 80.7% (active). The growth inhibition in assay [5] (setting [7]) is 2%; in assay [5] (setting [8]) it was 46%; in assay [5] (at 50.0 µM), 26.9%; in assay [6] (setting [7]), 2%; in assay [6] (setting [8]), 68%; in assay [6] (at 50.0 µM), 90.8% (active).
As to `O=c1[nH]c(=O)c2cc([N+](=O)[O-])cc([N+](=O)[O-])c2[nH]1`, the growth inhibition in assay [1] (setting [7]) was 9%; in assay [1] (setting [8]) it was 75% (active); in assay [1] (at 50.0 µM), 50.6%; in assay [2] (setting [7]), 6%; in assay [2] (setting [8]), 57%; in assay [2] (at 50.0 µM), 73.7% (active). The growth inhibition in assay [3] (setting [7]) is 12%; in assay [3] (setting [8]), 78% (active); in assay [3] (at 50.0 µM), 54.9%; in assay [4] (setting [7]), -3%; in assay [4] (setting [8]) it was 63%; in assay [4] (at 50.0 µM), 25.7%. The growth inhibition was 8% in assay [5] (setting [7]); 70% (active) in assay [5] (setting [8]); 78.3% (active) in assay [5] (at 50.0 µM); 5% in assay [6] (setting [7]); 38% in assay [6] (setting [8]); 75% (active) in assay [6] (at 50.0 µM).
Consider `COc1cc2c(c(O)c1OC)-c1c(cc(OC)c(OC)c1OC)CC(C)C(C)C2` (configuration not stated), for which the growth inhibition in assay [1] (setting [7]) was -23%; in assay [1] (setting [8]), 27%; in assay [1] (at 50.0 µM), 66.9%; in assay [2] (setting [7]), -23%; in assay [2] (setting [8]), 11%; in assay [2] (at 50.0 µM), 46.7%. The growth inhibition in assay [3] (setting [7]) was -15%; in assay [3] (setting [8]), 63%; in assay [3] (at 50.0 µM), 74.7% (active); in assay [4] (setting [7]), -10%; in assay [4] (setting [8]) it was 61%; in assay [4] (at 50.0 µM), 51.5%. Also, the growth inhibition in assay [5] (setting [7]) is 9%; in assay [5] (setting [8]) it was 53%; in assay [5] (at 50.0 µM), 60%; in assay [6] (setting [7]), 6%; in assay [6] (setting [8]), 59%; in assay [6] (at 50.0 µM) it was 18.7%.
In the case of `Cc1ccc(NCCN(C)C)c2c(=O)c3c(O)cccc3sc12`, the growth inhibition in assay [1] (setting [7]) was 95% (active); in assay [1] (setting [8]) it was 99% (active); in assay [1] (at 50.0 µM) it was 67.3%; in assay [2] (setting [7]) it was 13%; in assay [2] (setting [8]), 100% (active); in assay [2] (at 50.0 µM), 54.3%. The growth inhibition in assay [3] (setting [7]) was 30%; in assay [3] (setting [8]), 98% (active); in assay [3] (at 50.0 µM), 60.7%; in assay [4] (setting [7]), 11%; in assay [4] (setting [8]), 99% (active); in assay [4] (at 50.0 µM), 58.7%. Besides, the growth inhibition in assay [5] (setting [7]) is 9%; in assay [5] (setting [8]), 99% (active); in assay [5] (at 50.0 µM) it was 49.5%; in assay [6] (setting [7]), 29%; in assay [6] (setting [8]), 99% (active); in assay [6] (at 50.0 µM) it was 55.8%.
As for `N#CC1(C#N)C2C=CC(c3coc4cccc2c34)C1(C#N)C#N` (configuration not stated), the growth inhibition in assay [1] (setting [7]) is 29%; in assay [1] (setting [8]), 37%; in assay [1] (at 50.0 µM) it was 35.6%; in assay [2] (setting [7]), 17%; in assay [2] (setting [8]), 27%; in assay [2] (at 50.0 µM), 35.9%. The growth inhibition was 32% in assay [3] (setting [7]); 37% in assay [3] (setting [8]); 75% (active) in assay [3] (at 50.0 µM); 19% in assay [4] (setting [7]); 27% in assay [4] (setting [8]); 19.2% in assay [4] (at 50.0 µM). For the same compound, the growth inhibition in assay [5] (setting [7]) was 22%; in assay [5] (setting [8]) it was 47%; in assay [5] (at 50.0 µM), 58.2%; in assay [6] (setting [7]) it was 26%; in assay [6] (setting [8]) it was 47%; in assay [6] (at 50.0 µM) it was 57.9%.
With `CCCCCCCCCCCC(=O)NN`, the growth inhibition was 14% in assay [1] (setting [7]); 82% (active) in assay [1] (setting [8]); 97.4% (active) in assay [1] (at 50.0 µM); 12% in assay [2] (setting [7]); 43% in assay [2] (setting [8]); 97.6% (active) in assay [2] (at 50.0 µM). The growth inhibition in assay [3] (setting [7]) is 6%; in assay [3] (setting [8]), 68%; in assay [3] (at 50.0 µM), 98% (active); in assay [4] (setting [7]), -3%; in assay [4] (setting [8]), 65%; in assay [4] (at 50.0 µM) it was 97% (active). The growth inhibition in assay [5] (setting [7]) is 22%; in assay [5] (setting [8]), 52%; in assay [5] (at 50.0 µM), 95.3% (active); in assay [6] (setting [7]), 8%; in assay [6] (setting [8]), 82% (active); in assay [6] (at 50.0 µM) it was 97.8% (active).

The record behind these values is PubChem BioAssay (NCI).
